The full ranking holds about 18,000 sequences; the median of “log2 normalized intensity” is about 0.39, and the highest 2% start at about 6.6. The entries come from a sample that favours the highest values as a whole.

The test addresses T1, HNF4alpha2 (COS-7 nuclear extract) (Homo sapiens, UniProt P41235 1-474).
T1 sequence: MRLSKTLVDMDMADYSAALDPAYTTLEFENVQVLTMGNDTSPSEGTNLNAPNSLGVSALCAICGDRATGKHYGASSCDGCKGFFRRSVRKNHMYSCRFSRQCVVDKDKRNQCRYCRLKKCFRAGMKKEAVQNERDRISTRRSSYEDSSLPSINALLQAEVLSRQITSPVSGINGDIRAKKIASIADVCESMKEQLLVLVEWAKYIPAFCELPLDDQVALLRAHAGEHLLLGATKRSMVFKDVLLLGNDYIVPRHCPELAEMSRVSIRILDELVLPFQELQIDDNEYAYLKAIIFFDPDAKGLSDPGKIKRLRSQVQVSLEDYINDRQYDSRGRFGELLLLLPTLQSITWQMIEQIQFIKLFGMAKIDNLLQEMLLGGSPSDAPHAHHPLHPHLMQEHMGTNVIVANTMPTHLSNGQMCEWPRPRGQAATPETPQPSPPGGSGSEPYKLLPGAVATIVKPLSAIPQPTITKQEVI
Kind of test: protein-binding microarray; COS-7 nuclear extract on double-stranded Agilent 4x180k PBM; binding buffer, salt, pH and temperature not given in the material; high values mean tight binding. The following applies: chain copies: 2; label: 3' end of strand 1 on the slide; dsDNA, one strand shown. In a few lines: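 Binding signal is the background-corrected, normalized gProcessedSignal calculated by Agilent software. It was measured by applying nuclear extracts of COS-7 cells transiently transfected with a human HNF4α isoform expression vector to a custom Agilent SurePrint G3 4x180k array of ~44,000 double-stranded ~60-nt test sequences in quadruplicate, then imaging bound HNF4α on an Agilent G2565CA scanner at 2-µm resolution.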
As to “GAGCCTGCACGCCTGTTCACATTCCAGTGTGCCTAGGGAGATTAGAGTATCGGTCGA”, the binding signal turned out to be -0.595 log2 normalized intensity.

On to “TTCCCCTCCCTTCCACCTTTGCCCTCCAAAGCCTAGGGAGATTAGAGTATCGGTCGA”, for which the binding signal was 5.76 log2 normalized intensity.

Regarding “ATATTAACCTTTGCCCCAGCTGTCACCCAGGCCTAGGGAGATTAGAGTATCGGTCGA”, the binding signal was determined as 5.03 log2 normalized intensity.

With “GGAAAGAACAGGTCAAAGGTCAGTTTCTTTGCCTAGGGAGATTAGAGTATCGGTCGA”, the binding signal was 7.28 log2 normalized intensity.

On to “TGCCTCTTTTCTGCTTTTGGAATTTGACCTGCCTAGGGAGATTAGAGTATCGGTCGA”, for which the binding signal came to 7.84 log2 normalized intensity.

“GCTTCTCTTGGACCTCAATGTGCTCATCCAGCCTAGGGAGATTAGAGTATCGGTCGA”: the binding signal was found to be 0.722 log2 normalized intensity.

With “CTTAAAGGCCTGTGTCGATGTTAACGCTAAGCCTAGGGAGATTAGAGTATCGGTCGA”, the binding signal turned out to be -0.828 log2 normalized intensity.

Regarding “TTATATCAGAGGAATGTCTGACCAACCTGTGCCTAGGGAGATTAGAGTATCGGTCGA”, the binding signal is 0.0786 log2 normalized intensity.

“AATGTGCCCTTTGACCTCTCTCTCCTAACTGCCTAGGGAGATTAGAGTATCGGTCGA”: the binding signal was determined as 6.48 log2 normalized intensity.

“TCTAAGATTGGCCCTGATAATCAATCCAGCGCCTAGGGAGATTAGAGTATCGGTCGA”: the binding signal was -0.941 log2 normalized intensity.

With “TCCTCTCAAAGTCCACCCGGCCAGCAGATGGCCTAGGGAGATTAGAGTATCGGTCGA”, the binding signal is 2.46 log2 normalized intensity.

As to “CTTCTGCCCCCGCAGACCCAGTCTTAGGGAGCCTAGGGAGATTAGAGTATCGGTCGA”, the binding signal came to 4.14 log2 normalized intensity.

For the sequence “GTGGACTTTGCCTGCCCATCCCGTGGACTCGCCTAGGGAGATTAGAGTATCGGTCGA”, the binding signal came out at 3.88 log2 normalized intensity.

Take “CAGATCCAGTGGACTCTCTGTTTGATCAGCGCCTAGGGAGATTAGAGTATCGGTCGA”: the binding signal was determined as 1.51 log2 normalized intensity.

As for “TAGTAGGGTCAAAGTCTGGATCCGTTAACAGCCTAGGGAGATTAGAGTATCGGTCGA”, the binding signal came out at 4.3 log2 normalized intensity.

Turning to “GTATCAGGGCTCAGGAATGTGGGGTCAACAGCCTAGGGAGATTAGAGTATCGGTCGA”, the binding signal came out at 2.99 log2 normalized intensity.

“AGATGACCTTTGCCCTTGACTTTTTGTGGGGCCTAGGGAGATTAGAGTATCGGTCGA”: the binding signal is 7.08 log2 normalized intensity.

Consider “AAACCCAAGATTTGGTGTTACCTTTGGACTGCCTAGGGAGATTAGAGTATCGGTCGA”, for which the binding signal amounted to 5.71 log2 normalized intensity.

“CTTGGGGGAGGAGGGCAACCTTTGAACTGGGCCTAGGGAGATTAGAGTATCGGTCGA”: the binding signal was 5.3 log2 normalized intensity.

As to “CTTTGTAGCACTTTGGACCTCCACTTTGGAGCCTAGGGAGATTAGAGTATCGGTCGA”, the binding signal stood at 3.1 log2 normalized intensity.

As for “TTAAAGGGCAGAAGAAGGGATTTAGATTAGGCCTAGGGAGATTAGAGTATCGGTCGA”, the binding signal worked out at -0.58 log2 normalized intensity.

Regarding “ATGCATAGAAGTATGTCTGGGATTTGAAGGGCCTAGGGAGATTAGAGTATCGGTCGA”, the binding signal stood at -0.542 log2 normalized intensity.

“ATCTAAGCTGGACTTTGAACTTCATGTGTGGCCTAGGGAGATTAGAGTATCGGTCGA”: the binding signal is 7.91 log2 normalized intensity.

Regarding “GCCTCTTTATCTCCTCCCCTTGAGACTTTAGCCTAGGGAGATTAGAGTATCGGTCGA”, the binding signal worked out at 2.85 log2 normalized intensity.

As for “ATACTTAGGATTTTTGTGCCTCTTTGGTGAGCCTAGGGAGATTAGAGTATCGGTCGA”, the binding signal was 1.13 log2 normalized intensity.

For the sequence “AACTGTACTTTGGACTGGGGACCTGGTCTGGCCTAGGGAGATTAGAGTATCGGTCGA”, the binding signal is 4.13 log2 normalized intensity.

Take “TTTCTCTTTTGACCTTTGGACTTTCACATTGCCTAGGGAGATTAGAGTATCGGTCGA”: the binding signal was determined as 10.5 log2 normalized intensity.

In the case of “TATGTGATCAGATGTGGACAATCATTGTGCGCCTAGGGAGATTAGAGTATCGGTCGA”, the binding signal worked out at 1.53 log2 normalized intensity.

For “ACACAGGACTTGATCCAGGGCAAAGGTCATGCCTAGGGAGATTAGAGTATCGGTCGA”, the binding signal is 7.38 log2 normalized intensity.

“TGGGCCCCACAGTGCATCTGATAAGGTTGTGCCTAGGGAGATTAGAGTATCGGTCGA”: the binding signal was determined as 0.921 log2 normalized intensity.

In the case of “CTGCCAAAGTTCAGCCTTGGGGCCATTCCAGCCTAGGGAGATTAGAGTATCGGTCGA”, the binding signal was found to be 0.325 log2 normalized intensity.

As for “CTGATCAAAGGTCATTGGTATTGATAGCGCGCCTAGGGAGATTAGAGTATCGGTCGA”, the binding signal was 4.8 log2 normalized intensity.

For the sequence “TAAACTTTTGATTGCTTAGGCTCTTGTTATGCCTAGGGAGATTAGAGTATCGGTCGA”, the binding signal was determined as -0.703 log2 normalized intensity.

For “TATCTGGTTCAAAGGTCATTTCTGCTTGCAGCCTAGGGAGATTAGAGTATCGGTCGA”, the binding signal amounted to 5.75 log2 normalized intensity.

“TGTGCAGCTTTGTGTAAAACTTCAAAGAAGGCCTAGGGAGATTAGAGTATCGGTCGA”: the binding signal was -0.427 log2 normalized intensity.

“CTCTTTTCTTTGTACCGTATTTCAGACCACGCCTAGGGAGATTAGAGTATCGGTCGA”: the binding signal was 2.19 log2 normalized intensity.

Consider “AAAAGGATGCTAGGTTTGTGAGTCCAAAGGGCCTAGGGAGATTAGAGTATCGGTCGA”, for which the binding signal is 4.16 log2 normalized intensity.

As to “TTCCTGAAGATCGCAGACTTTGGACTCTGCGCCTAGGGAGATTAGAGTATCGGTCGA”, the binding signal came out at 7.83 log2 normalized intensity.

As for “AGATAGCATTCCAAGAGAGCAAAGTGCTTTGCCTAGGGAGATTAGAGTATCGGTCGA”, the binding signal was 0.587 log2 normalized intensity.

For “TCTGCACAAAATACAAGTCGTAAAGACCTTGCCTAGGGAGATTAGAGTATCGGTCGA”, the binding signal amounted to 0.709 log2 normalized intensity.

In the case of “GGTGTTAAAATAACGACCTTTGGGCTAAAAGCCTAGGGAGATTAGAGTATCGGTCGA”, the binding signal worked out at 3.81 log2 normalized intensity.

Consider “GAGTCTTAGGGAGGGGCCAGGACAAAGGTCGCCTAGGGAGATTAGAGTATCGGTCGA”, for which the binding signal is 5.72 log2 normalized intensity.

As to “AGTGTAAATATTTGAGGACACAAAGTGGACGCCTAGGGAGATTAGAGTATCGGTCGA”, the binding signal was 2.09 log2 normalized intensity.

Take “TAAGCTACTGAAAATGACCTTTGTTCCCTGGCCTAGGGAGATTAGAGTATCGGTCGA”: the binding signal was 8.2 log2 normalized intensity.

In the case of “AAGTGTGGTCAAGGGTCAGTTTCTGAGAGTGCCTAGGGAGATTAGAGTATCGGTCGA”, the binding signal stood at 3.65 log2 normalized intensity.

Consider “CCCAGGTCACCCACAACCTACCCTTTGCCCGCCTAGGGAGATTAGAGTATCGGTCGA”, for which the binding signal was determined as 3.99 log2 normalized intensity.

Take “CTAGGAAACTGACCTTTGCTCATGACTATTGCCTAGGGAGATTAGAGTATCGGTCGA”: the binding signal came out at 5.53 log2 normalized intensity.

Consider “CATGCAATCACACTAATCTGTCAGAAAACCGCCTAGGGAGATTAGAGTATCGGTCGA”, for which the binding signal is -0.731 log2 normalized intensity.

Consider “ACTTCAAAGGGTGTTGTGACTACCTGGTTAGCCTAGGGAGATTAGAGTATCGGTCGA”, for which the binding signal was 0.524 log2 normalized intensity.

As to “TCCAGGCTTGTCCTTTTGACCACAGTTATCGCCTAGGGAGATTAGAGTATCGGTCGA”, the binding signal was 2.33 log2 normalized intensity.

Take “GAACAGCAAGACTTTGGCCCTGCAGACTTTGCCTAGGGAGATTAGAGTATCGGTCGA”: the binding signal amounted to 2.09 log2 normalized intensity.

Take “CTCTAGGGTAGATAAGGATGGATCAAAGGAGCCTAGGGAGATTAGAGTATCGGTCGA”: the binding signal is -0.461 log2 normalized intensity.

For the sequence “AAGGTTGGTTTTTGGAGACAGGAGTAGTCAGCCTAGGGAGATTAGAGTATCGGTCGA”, the binding signal turned out to be 1.3 log2 normalized intensity.

Take “ACCTTTGCCCTTGACTTTTTGTGGGGGCAGGCCTAGGGAGATTAGAGTATCGGTCGA”: the binding signal stood at 2.38 log2 normalized intensity.

For the origin of these results see paper PMC10726135, “HNF4α isoforms regulate the circadian balance between carbohydrate and lipid metabolism in the liver”.
